Experimental findings from PubChem BioAssay AID463173 (ICCB-Longwood Screening Facility, Harvard Medical School, 2010) are described below.

The campaign covered roughly 52,000 compounds. About 1,700 (3.3%) were called active. The sample holds actives, similar compounds and a random draw of the others, so the mix is not that of the screen. Cut-off read from the data, not from the text of the source: active = survival mostly below about 52% (no sharp cut-off); inactive = mostly above about 56%.

This assay has as its system Wild type. Briefly: S. aureus survival, RN4220 and DeltatarO strains – OD600, teichoic acid synthesis inhibitors, primary screen (AID 463173). Particulars: S. aureus RN4220 wild type/DeltatarO growth, OD600, 18 h, active compounds read low, screened at 18.75 µg/mL (by protocol).
As for `CCc1ccc(NC(=O)Cn2nnc(C(=O)NCc3ccc(C)cc3)c2N)cc1`, the survival is 69% (inactive). Take `CCCCN1C(C(=O)c2ccccc2)=C(OC(=O)CC)c2ccccc2S1(=O)=O`: the survival is 0% (active). Next, `Cc1cccc(-c2cc3nc(-c4ccccc4)cc(=O)n3[nH]2)c1`: 93% (inactive). As for `COc1cccc(/C=C/c2nc(C#N)c(N3CCCCC3)o2)c1`, the survival is 67% (inactive). Next, `CCn1c2c(c(=O)n3ncc(C(=O)Nc4ccc(F)cc4Cl)c13)CN(Cc1ccc(OC)cc1)CC2`: 14% (active); `CN1C(C(=O)NC(C)(C)C)=CC(c2ccc3c(c2)OCO3)=NS1(=O)=O`: 84% (inactive); `CCCN(CCC)CCNC(=O)c1cc2c(-c3ccccc3F)nn(C)c2s1`: 97% (inactive). As for `CCOC(=O)C(Cc1c[nH]c2ccccc12)NC(=O)COc1ccc(Cl)c(C)c1` (stereo not given), the figure is 8% (active); as for `N#C/C(=C\c1cc(Br)c(O)c(Br)c1)c1nc2ccccc2c(=O)[nH]1`, 94% (inactive); as for `CCCCCSc1nc2sc3c(c2c(=O)n1-c1ccccc1)CCN(C(C)=O)C3`, 58% (inactive). Next, `COc1ccc(-c2nc(N)n(C(C)=O)n2)cc1`: 107% (inactive); `Cc1ccc(-n2nc3c(=O)n(C(C)C(=O)NCc4ccc(OC(C)C)cc4)nc(C)c3c2C)cc1` (stereo not given): 93% (inactive); `COc1ccc(CCC(=O)NCc2nc3cccnc3n2Cc2cccc(OC)c2)cc1`: 73% (inactive). Regarding `COc1ccccc1NC(=O)c1c(NC(=O)Cc2ccccc2)sc2c1CCC(C(C)(C)C)C2` (stereo not given), the survival is 102% (inactive). As for `O=C(CSc1nc2c([nH]c3ccccc32)c(=O)n1-c1ccccc1)N1CCOCC1`, the figure is 75% (inactive); as for `CCOc1cccc2c1N[C@@H](c1ccc(C(=O)O)cc1)[C@H]1CC=C[C@@H]21`, 78% (inactive); as for `COc1ccc(NC(=O)c2cc3c(C)nn(-c4ccccc4)c3s2)c(OC)c1`, 63% (inactive). As for `CC1CCCN(c2nc3nonc3nc2Nc2cccc(Cl)c2)C1` (stereo not given), the figure is 0% (active); as for `COc1ccc(CNC(=O)c2sc3nc4n(c(=O)c3c2C)CCCCC4)cc1`, 86% (inactive); as for `COc1ccc(C(=O)Nc2nc3ccccc3n2CCOc2ccc(Cl)cc2)cc1`, 4% (active). Next, `CCc1cc(=O)[nH]c(SCc2nc(-c3ccc(C(F)(F)F)cc3)no2)n1`: 0% (active).

For `COc1ccccc1NC(=O)c1cc2c(-c3ccccc3)nn(-c3ccccc3)c2s1`, the survival is 77% (inactive). Next, `CCOC(=O)c1ccc(NC(=O)CSc2nc(-c3cccs3)cc(C(F)(F)F)c2C#N)cc1`: 85% (inactive); `Cc1ccc(-n2c(SCC(=O)NCc3ccccc3)nc3n[nH]c(C)c3c2=N)cc1Cl`: -6% (active); `COc1ccc(CNC(=O)c2ccc(-c3nc(CSc4ccc(C)cc4)c(C)o3)cc2)c(OC)c1`: 1% (active). For `COc1cccc(NC(=O)CSC2=Nc3ccccc3N=C(c3ccc(F)cc3)C2)c1`, the survival is 69% (inactive). As for `O=C(Nc1ccc2nc(C3CC3)n(Cc3ccccc3)c(=O)c2c1)C1CC1`, the figure is 104% (inactive). As for `CC(C)c1cc(-c2nc(-c3ccccc3)no2)n[nH]1`, the figure is 71% (inactive). Next, `Cc1ccn2c(Nc3ccccc3C)c(-c3ccncc3)nc2c1`: 80% (inactive). As to `Cc1ccc(OCC(=O)Nc2nnc(S(=O)(=O)N3CCc4ccccc43)s2)cc1`, the survival is 24% (inactive). As to `O=C(Nc1cc(Cl)ccc1Cl)c1cc(S(=O)(=O)NCCc2ccccc2)ccc1F`, the survival was 133% (inactive). Next, `COc1ccc(CNC(=O)Cc2ccc(NC(=O)N3CCSc4ncccc43)cc2)cc1OC`: 75% (inactive); `O=C(O)CN1C(=O)/C(=C\c2ccccc2)SC1=S`: 102% (inactive). With `Cc1ccc(-c2nc3ccccn3c2Nc2ccc3c(c2)OCO3)o1`, the survival is 48% (inactive). As for `CCn1c(C(=O)NCc2ccccc2Br)cc2oc3ccccc3c21`, the figure is 36% (inactive); as for `COc1ccc(N2CC(NC(=O)c3ccco3)CC2=O)cc1` (stereo not given), 49% (inactive). Next, `COc1ccc(N2CCN(CC(O)COc3ccc(C)cc3C)CC2)cc1` (stereo not given): 87% (inactive). For the molecule `O=C(Oc1ccc(Cl)cc1)c1cc(-c2ccc3c(c2)OCCO3)on1`, the survival is 108% (inactive).

Regarding `CCOc1ccc(CN2C(=O)c3ccccc3Sc3ccc(C(=O)NC)cc32)cc1`, the survival was 78% (inactive). With `O=C(CSC1=Nc2ccccc2N=C(c2ccc(F)cc2)C1)NCc1ccc(F)cc1`, the survival is 83% (inactive). On to `CC(C)c1ccc(/C=C(\C#N)c2nc(-c3ccc(O)cc3)cs2)cc1`, for which the survival was 0% (active). As for `CCc1ccc(S(=O)(=O)Nc2ccc3oc(C)c(C(=O)OCCOC)c3c2)cc1`, the figure is 60% (inactive); as for `Nc1n[nH]c(N)c1N=Nc1ccc(Cl)cc1`, 107% (inactive); as for `CCCSc1oc(-c2cccs2)nc1S(=O)(=O)c1ccc(C)cc1`, 39% (inactive). Next, `CCSc1nc(NC(C)=O)nn1C(C)=O`: 103% (inactive).

For the molecule `CSc1nc(C)cc(Nc2cccc(C(=O)O)c2)n1`, the survival is 87% (inactive).

With `CCC(=O)C1=C(c2ccc(C)cc2)N(C(=O)CC)n2c(nnc2C2CCCCC2)S1`, the survival was 76% (inactive). As for `COc1ccc2c(c1)-c1nc(NC(=O)c3ccccc3F)sc1CC2`, the figure is -1% (active); as for `COC(=O)C1=C(C)N(C(C)C)C(=O)C1(NC(=O)c1ccc(C(C)(C)C)cc1)C(F)(F)F` (stereo not given), 65% (inactive); as for `CCOc1ccc(N(CC)C(=O)c2cc3c(s2)-c2ccccc2OC3)cc1`, 88% (inactive). Next, `Cn1cnnc1SCC(=O)Nc1ccc(C#N)cc1`: 71% (inactive); `CC1CCN(C(=O)CSc2c3c(nc4cc(Cl)ccc24)CCCC3)CC1`: 10% (active); `COc1ccc(F)cc1S(=O)(=O)Nc1cccc(-c2ccc(N3CCC(C)CC3)nn2)c1`: 129% (inactive).

`CCSc1nc2ccc(C)cc2cc1C#N`: the survival is 111% (inactive). Next, `Cc1noc(-c2ccc(-c3noc(-c4ccc(F)cc4)n3)cc2)n1`: 64% (inactive).

As to `COc1ccc(/C=C\c2onc(C)c2S(=O)(=O)N2CCC(C(=O)Nc3ccccc3OC)CC2)cc1`, the survival is 116% (inactive). With `CCN1CCN(c2cc(C)c3cc(NC(=O)c4cc(OC)c(OC)c(OC)c4)ccc3n2)CC1`, the survival was 73% (inactive). Next, `COC(=O)c1ccccc1NC(=O)c1ccc(COc2ccccc2Cl)o1`: 68% (inactive). As for `CC(=O)Oc1cn(C(C)=O)c2ccccc12`, the figure is 84% (inactive). Next, `O=S(=O)(c1ccccc1)c1nc(-c2ccc(F)cc2)oc1NCc1ccccc1`: 84% (inactive); `Cc1ccc(S(=O)(=O)c2nc(-c3ccco3)oc2SC(C)C)cc1`: 49% (inactive). For the molecule `Cc1ccccc1NC(=O)C(=O)NCC1(c2ccccc2)CCCC1`, the survival was 94% (inactive).

As for `COc1ccccc1OC(C)C(=O)Nc1cccc(-c2nc3ccccc3o2)c1` (stereo not given), the survival is 3% (active). As for `O=C(Nc1c(Cl)cccc1Cl)c1cc(-c2ccc3c(c2)OCO3)on1`, the figure is 82% (inactive); as for `COc1cccc(C(=O)Nc2ccccc2-c2nc3ccccc3s2)c1`, 42% (inactive). As for `CSc1nc2sc3c(c2c(=O)n1-c1ccccc1)CCC(C(C)(C)C)C3` (stereo not given), the figure is 12% (active); as for `CCn1c(C(=O)NCc2cccc(Br)c2)cc2oc3ccccc3c21`, 7% (active); as for `NC(=O)CSc1nc2ccc(NC(=O)COc3ccccc3)cc2s1`, 86% (inactive). Next, `Cc1cc(C(F)F)n2nc(C(=O)Nc3ccc(F)c(Cl)c3)nc2n1`: 83% (inactive).

On to `Cc1cc(C)cc(C(=O)Nc2cc(C(F)(F)F)ccc2N2CCN(c3ccccc3)CC2)c1`, for which the survival was 78% (inactive).

With `COc1cccc(NC(=O)CSc2nc3ccccc3nc2N2CCOCC2)c1`, the survival was 67% (inactive). Regarding `CC1CCC(Nc2nc3c(-c4cccc(C(F)(F)F)c4)nnn3c3ccccc23)CC1` (stereo not given), the survival is -1% (active).

Consider `O=C(/C=C/c1ccco1)ON1C(=O)c2ccccc2C1=O`, for which the survival was 117% (inactive). As for `CCOc1cc(CNC(=O)c2ccc(Cn3c(=O)c4cccn4c4cccnc43)cc2)ccc1OC`, the survival is 86% (inactive).

On to `CCOc1cc(C#N)c(NC(=O)c2ccc(OC)c(S(=O)(=O)N3CCCCC3)c2)cc1OCC`, for which the survival is 75% (inactive). As for `COC(=O)c1ccccc1NC(=O)CSc1cc(-c2ccccc2)nc(C)n1`, the figure is 92% (inactive); as for `CCc1nn(CC(=O)NC(C)c2ccccc2)c(=O)c2cc3sccc3n12` (stereo not given), 91% (inactive); as for `Cc1nc(-c2ccccc2)sc1-c1ccc(SCC(=O)Nc2ccc(F)cc2F)nn1`, 30% (inactive). Next, `Cc1ccccc1OCC(O)Cn1c(=N)n(CCN2CCCCC2)c2ccccc21` (stereo not given): 76% (inactive).

For the molecule `COc1cc2nc(SCC(=O)Nc3c(C)cc(C)cc3C)n3nc(CCn4c(C)nc5ccccc54)nc3c2cc1OC`, the survival is 91% (inactive). Take `COc1ccc(-c2noc(CCC(=O)N(C)c3ccccc3C)n2)cc1`: the survival is 71% (inactive). As for `CCCCOc1ccc(C(=O)Nc2sc3c(c2C(=O)OCC)CCCCC3)cc1`, the figure is 38% (inactive); as for `COc1ccc(C(=O)NCC(c2cccnc2)N2CCc3ccccc3C2)cc1OC` (stereo not given), 93% (inactive). Next, `COC(=O)c1sc2cccc(F)c2c1S(=O)(=O)Nc1cc(OC)cc(OC)c1`: 0% (active).

For the molecule `O=C(NCc1ccccc1)C1CCN(c2ncnc3c2nc2n3CCCCC2)CC1`, the survival is 82% (inactive). With `COc1ccccc1-c1c(C)nn2c(N3CCN(c4ccccc4)CC3)cc(C)nc12`, the survival was 70% (inactive).

For the molecule `O=C(Nc1cccc2cccnc12)c1cccc2c(Br)cccc12`, the survival was 77% (inactive).

Turning to `CCOc1ccc(NC(=O)C(CC)n2c(=O)c(-c3ccccc3NC(C)=O)nc3ccccc32)cc1` (stereo not given), the survival was 64% (inactive). As for `CCOc1ccccc1CNC(=O)Cn1nc(N2CCN(c3ccccc3)CC2)ccc1=O`, the figure is 82% (inactive); as for `Cc1cccc(CNC(=O)c2cnc3sc(N4CCOCC4)nn3c2=O)c1`, 119% (inactive); as for `O=C(CSc1nc2ccsc2c(=O)n1-c1ccc(Br)cc1)NCc1ccc(Cl)cc1`, 81% (inactive). As for `CN(C)S(=O)(=O)c1ccc2c(c1)N(CC(=O)Nc1ccc(OC(F)(F)F)cc1)C(=O)CS2`, the survival is 71% (inactive). Next, `CCCOCc1cc(CN2CCN(c3ccccc3OC)CC2)c(O)c2ncccc12`: 99% (inactive); `CCOC(=O)c1cnc2ccc(C(=O)OC)cc2c1Nc1ccc(N2CCOCC2)cc1`: 115% (inactive). Next, `CCn1c(CCNC(=O)C2CCCO2)nnc1SC` (stereo not given): 94% (inactive).
